# Assay results as given in PubChem BioAssay AID2315 (National Center for Advancing Translational Sciences (NCATS), 2010).
# About 27,000 (9.3%) of roughly 290,000 compounds were called active. Many of the other results were omitted from the sample, so actives are more common in it than they were. Values without a mark were called inactive. Cut-off read from the data, not from the text of the source: active = inhibition mostly above about 28% (no sharp cut-off); inactive = mostly below about 43%.
# Assay: A qHTS for Small Molecule Inhibitors of Shiga Toxin; note: 0% is about no effect
# Settings: Vero cells, Shiga toxin protein synthesis inhibition reporter; at 38.7 µM, stronger effect = higher value
row,Compound,inhibition
1,O=C(Nc1ccc(Oc2ccccc2)cc1)c1ccco1,169% (active)
2,CC1(C)c2[nH]c3ccccc3c2C[C@H]2C(=O)N(N)CC(=O)N21,11.8%
3,CCc1c(O)nc(SCC(=O)N2CCCCC2)n(-c2ccccc2C)c1=O,13%
4,O=C(N/N=C/c1cccc(Br)c1)c1ccc(N2CCCC2=O)cc1,18.7%
5,Cn1c(=O)[nH]c(=O)c2c1nc(N1CCN(C(c3ccccc3)c3ccccc3)CC1)n2CCO,-11.3%
6,O=C(Nc1ccccc1-c1ccccc1)c1cccs1,-12.5%
7,Cc1ccc(N/C=C/C(=O)c2ccccc2)cc1C,17.5%
8,O=C(Nc1ccn(Cc2ccccc2)n1)c1n[nH]c([N+](=O)[O-])c1Cl,16.1%
9,CSc1nnc(NC(=O)c2nc(S(=O)(=O)Cc3ccc(C)cc3)ncc2Cl)s1,85.5% (active)
10,O=C1c2ccccc2S(=O)(=O)N1Cc1c(F)cccc1Cl,-12.9%
11,O=C1CSC(=S)N1/N=C/c1ccc(O)c([N+](=O)[O-])c1,34.5%
12,Cc1cs/c(=N\N=C\c2ccc(O)cc2)n1Cc1ccco1,0% (active)
13,O=C(COc1ccc2oc3c(c2c1)CCCC3)Nc1ccccn1,57.2% (active)
14,O=C(CSc1ccc(-c2ccccc2)nn1)NCC1CCCO1 (stereo unspecified),20.8%
15,O=C(c1ccc(F)cc1)N1CCC(n2nnc3ccccc32)CC1,111% (active)
16,O=C(NCCN1CCOC1=O)C1CCC(=O)N(CCc2ccc(Cl)cc2)C1 (stereo unspecified),-3.56%
17,CC(C)(C)c1ccc(C(CC(=O)O)NS(=O)(=O)Cc2ccccc2)cc1 (stereo unspecified),17%
18,CCOc1ccccc1NC(=O)NC1CCCCCCC1,-4.06%
19,COC(=O)c1ccc(CN2C(=O)NC(c3ccccc3)(c3ccccc3)C2=O)o1,21.7%
20,CC(C)n1c(COc2ccccc2)nc2ccccc21,-5.6%
21,Cc1cc(Cl)c2oc(C(=O)N(C)C(C)c3ccccn3)c(C)c2c1 (stereo unspecified),50.1% (active)
22,COc1cc(OC)c2c(c1C(CCN1CCCCC1)c1ccc(N(C)C)cc1)OC(=O)CC2c1ccc(N(C)C)cc1 (stereo unspecified),-7.65%
23,COC(=O)c1ccc(COC(=O)c2cnccn2)cc1,5.86%
24,COCc1c(C(=O)N/N=C/C2CC=CCC2)nnn1-c1nonc1N (stereo unspecified),-2.4%

row,Compound,inhibition
1,COc1ccc(N(Cc2cc3cc(OC)ccc3[nH]c2=O)S(C)(=O)=O)cc1,-19.8%
2,CC(C)=CCN1CCN(Cc2cc3ccccc3[nH]2)CC1CCO (stereo unspecified),1.5%
3,Cc1ccc(NC(=O)c2cc(-c3ccccc3O)n[nH]2)cc1C,40.6%
4,O=C(Cc1ccc([N+](=O)[O-])cc1)Nc1ccc(C(=O)N2CCOCC2)cc1,7.91%
5,C=C1/C(=C\C=C2\CCCC3(C)C2CCC3C(C)/C=C/C(O)C2CC2)CC(O)CC1O (stereo unspecified),-5.18%
6,COc1ccc(NS(=O)(=O)c2ccc3oc(SCC(N)=O)nc3c2)cc1,-13.2%
7,O=C(Nc1nnc(C2CC2)s1)C1=NN(C2CCS(=O)(=O)C2)C(=O)CC1 (stereo unspecified),-18%
8,CC1CN/C(=C\C(=O)c2ccc(Br)cc2)C(=O)N1 (stereo unspecified),67.3% (active)
9,Cc1cc(C)cc(N(CC(=O)NC2CCCC2)C(=O)CCC(=O)Nc2cc(C)on2)c1,-3.5%
10,CC(C)n1c(=O)[nH]c2cc(C(=O)Nc3ccccc3)ccc21,-20.3%
11,COc1ccc2c(c1OC)C(=O)OC2Nc1nc(-c2ccccc2)cs1 (stereo unspecified),36.9% (active)
12,CC(=O)Nc1ccc(S(=O)(=O)N(C)c2nc3ccccc3nc2Cl)cc1,21.4%
13,Cc1nnc(N/N=C/c2cccs2)[nH]c1=O,3.51%
14,O=C(NCCCNc1ccc([N+](=O)[O-])cc1Cl)c1ccccc1F,-2.91%
15,CCCC(=O)Nc1nc2ccc(NC(=O)c3cccnc3)cc2s1,89.7%
16,COc1ccc(C(=O)/C=C/c2ccc(-c3ccccc3)cc2)cc1CSCC(=O)O,-14.5%
17,Cc1cc(=O)oc2c3c(cc(OCC(=O)N[C@H](C(=O)O)c4ccccc4)c12)OC(C)(C)CC3,9.9%
18,CCOc1ccc(C(=O)Nc2ccc(S(=O)(=O)NCC3CCCO3)cc2)cc1OCC (stereo unspecified),12.5%
19,CN1CCN(S(=O)(=O)c2ccc(NC(=S)NC(=O)C3CC3)cc2)CC1,11.7%
20,O=C(NC(=O)N1CCOCC1)c1ccccc1,6.72%
21,Cc1ccnc(NC(=O)CCC(=O)N(CC(=O)NCc2ccccc2)Cc2ccco2)c1,-4.34%
22,N#Cc1ccc(C(=O)Nc2cccc3cccnc23)c(F)c1,-0.419%
23,Cc1ccc(OCC(=O)Nc2ccc3oc(=O)ccc3c2)cc1C,-5.7%
24,Cc1ccc(C(=O)N/C(=C\c2cn(C)c3ccccc23)C(=O)N2CCN(C)CC2)cc1,-1.79%

row,Compound,inhibition
1,CN(C)C(=O)CCC(=O)N1CCCCC1C(=O)Nc1ccc(Oc2ccccc2F)cc1 (stereo unspecified),-6.54%
2,CC(C)c1nnc(NC(=O)CCC(=O)N2CCN(c3cccc(Cl)c3)CC2)s1,-4.62%
3,O=C(CN1CCN(c2cccc(Cl)c2)CC1)Nc1ccc(S(=O)(=O)N2CCOCC2)cc1,-9.51%
4,CCOC(=O)c1ccc(-c2ccc(C(=O)Nc3cccnc3)o2)cc1,73.3% (active)
5,CC1(C)Cc2c(sc(NC(=O)C(=O)NCC3CCCO3)c2C(=O)O)CO1 (stereo unspecified),-2.38%
6,CN1C(=O)C2(OCCCO2)c2cc(Cl)ccc21,-14.7%
7,COc1ccc(NC(=S)N2CCCC(CO)C2)c(OC)c1 (stereo unspecified),-3.35%
8,COc1ccc(C2Nc3ccccc3C(=O)N2c2ccc(Cl)cc2)cc1Cn1cc([N+](=O)[O-])cn1 (stereo unspecified),115% (active)
9,CCc1ccccc1NC(=O)c1ccc2snnc2c1,-5.07%
10,CCOC(=O)N1CCN(S(=O)(=O)c2ccc(-n3cnnn3)cc2)CC1,5.66%
11,Nc1scc(-c2ccncc2)c1Cl,64.7% (active)
12,CC(=O)c1ccc2c(ccc3ccccc32)c1,50.4% (active)
13,C=CCN(CC=C)S(=O)(=O)c1ccc(C(=O)Nc2sc3c(c2C(N)=O)CCCCC3)cc1,-0.928%
14,CCCCC(=O)N/N=C(\C)CC(=O)Nc1cc(Cl)ccc1OC,2.31%
15,Cc1ccc(CN2C(=O)N/C(=C/c3cc(C)n(-c4ccccn4)c3C)C2=O)cc1,31.1%
16,CCOC(=O)CNc1nc(Cl)nc(Nc2ccccc2)n1,65.7% (active)
17,Brc1ccc(Nc2c3c(nc4ncnn24)CCC3)cc1,-2.6%
18,Cn1c(NC(=O)c2ccc3c(c2)OCO3)cc(=O)n(C)c1=O,-7.32%
19,CN(C)/C=C(\C=[N+](C)C)c1[nH]ncc1[N+](=O)[O-],-4.31%
20,CCSCc1nc(N)nc(NCCc2ccccc2)n1,15.6%
21,CCC(=O)c1c[nH]c(C(=O)NCC2CCCO2)c1 (stereo unspecified),-5.73%
22,Cc1ccc(NS(=O)(=O)c2ccc(-c3coc(C)n3)cc2)c(C)c1,-3.55%
23,C/C(=N\NC(=O)c1ccccc1F)c1ccccn1,61.3% (active)
24,Cc1cccc(N2C(=O)NC(=O)/C(=C\c3cnn(-c4ccccc4)c3)C2=O)c1,65.5% (active)

row,Compound,inhibition
1,Cc1cc(NC(=O)[C@H](C)NC(=O)c2ccco2)ccc1Br,4.7%
2,Cc1nc(CN(C)C(=O)CC2C(=O)NCCN2Cc2ccc(F)cc2)cs1 (stereo unspecified),-21.9%
3,COC(=O)C1CCN(C(=O)c2cc(=O)[nH]c3ccccc23)CC1,-11.7%
4,CC1CC(C)CN(C(=O)C2CC(=O)N(c3ccc(F)cc3)C2)C1 (stereo unspecified),-7.56%
5,Cc1nc(C)c(C(=O)Nc2cccc(C)c2C)o1,-7.98%
6,COc1ccc(/C=N/Nc2nc3ccccc3c(=O)[nH]2)cc1,60.8% (active)
7,Cc1cc(C)nc(N/N=C/c2ccc([N+](=O)[O-])o2)n1,12.2%
8,C/C(=N/NC(=O)C1COc2ccccc2O1)c1ccco1 (stereo unspecified),3.3%
9,CNS(=O)(=O)c1cccc(C(=O)NCC2CCCCC2)c1,10.6%
10,Cc1ccc(C)c(NS(=O)(=O)c2c(C)[nH]c(C)c2C(=O)N2CCCCC2)c1,2.83%
11,Nc1ccn(C2CC(O)C(CO)O2)c(=O)n1 (stereo unspecified),-2.7%
12,O=C(O)c1ccccc1C(=O)NC1=NN(c2ccccc2)CC1,3.05%
13,Cc1ccc(-c2csc(-c3cc(C)on3)n2)cc1,43% (active)
14,O=C(NC1CCC(O)CC1)c1ccccc1OCc1ccc(F)cc1 (stereo unspecified),-2.79%
15,O=C(CNC(=O)c1ccccc1F)c1ccc(Br)cc1,79.7% (active)
16,N#C/C(=C1\CCCN1)c1nc(-c2ccccc2)cs1,76.5% (active)
17,COc1ccc(COC(=O)c2ccc(Cl)c(S(=O)(=O)N3CCOCC3)c2)cc1F,-8.8%
18,O=C(Oc1cccc(C(=S)N2CCOCC2)c1)c1cccc(Cl)c1,-28.3%
19,C=CCNC(=S)N/N=C/c1ccc(OCc2ccccc2)cc1,-15.4%
20,COc1ccc(-c2nn(-c3ccccc3)cc2C(=O)Nc2nc(CC(C)=O)ns2)cc1,-2.47%
21,CCn1ccnc1CN(C)C(=O)c1cc(COc2ccc(-n3cncn3)cc2)on1,13.3%
22,C[C@H](NC(=O)C1CC(=O)N(c2ccc3c(c2)OCO3)C1)C(=O)NCc1ccco1 (stereo partly specified),-4.62%
23,COc1ccc(-c2nc(N)ncc2-c2ccc(Cl)cc2)c(O)c1,8.54%
24,Cc1cccc(C(=O)NCCCN(C)CCCNC(=O)c2cccc(C)c2)c1,-6.03%
